In PubChem BioAssay (NCI):
The panel holds about 83,000 compounds, 20% with a hit somewhere; the sample as a whole holds those more often.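 Step 1: grow cells in 96-well plates. Step 2: add test compound at a single concentration. Step 3: incubate 48 h. Step 4: record percent growth.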 Calls of active or inactive are those of the source. How the source made its calls: active means growth percent below 10; inactive means the rest.

The compounds below were run on NCI-H460 lung (assay: NCI-60 one-dose screen, 48 h (100 = growth as untreated, 0 = no growth, -100 = all killed)). Conditions: 10 µM unless noted.

Compound | growth
COc1ccc(/C=C/C(=O)/C=C(/C=C/c2ccc(OC)c(OC)c2)OB(F)F)cc1OC | 21.8% (inactive)
COc1cc(/C=C/C(=O)/C=C/c2cc3ccc(Cl)cc3[nH]c2=O)ccc1O | 53.3% (inactive)
CCCCn1c(=O)c(/C=C/C(=O)/C=C/c2cc3ccccc3n(CCCC)c2=O)cc2ccccc21 | 5.91% (active)
COc1ccc(-c2nc(C#N)c(NCC(c3ccco3)N3CCCC3)o2)cc1 (stereo not drawn) | 24.1% (inactive)
N#C/C(=C/c1ccc(O)c([N+](=O)[O-])c1)c1nc(-c2ccc([N+](=O)[O-])cc2)cs1 | 20.5% (inactive)
C=C1C(=O)O[C@H]2[C@H]1CC/C(COC(=O)CCCCC(=O)OC/C1=C/CC[C@@]3(C)O[C@H]3[C@H]3OC(=O)C(=C)[C@@H]3CC1)=C\CC[C@@]1(C)O[C@@H]21 | 99.3% (inactive)
CCOC(=O)c1c(C(F)(F)F)n([O-])c2ccc(Cl)cc2[n+]1=O | -78.5% (active)
COc1ccc(-c2nc(C#N)c(NCC(c3ccc(Cl)cc3)N3CCCCC3)o2)cc1 (stereo not drawn) | 101% (inactive)
O=CN1N=C(c2ccc(Cl)cc2)CC1c1cccc(Nc2ccnc3cc(C(F)(F)F)ccc23)c1 (stereo not drawn) | 57.9% (inactive)
O=C(CCCCCCCCC(=O)Nc1cccc(C2=NCCN2)c1)Nc1cccc(C2=NCCN2)c1 | 93.6% (inactive)
CCOC(=O)C1CCN(S(=O)(=O)/N=C2/NC(=O)NC2=C(Cl)Cl)CC1 | 7.43% (active)
S=c1ssnc1-c1cc2ccccc2o1 | 70% (inactive)
NS(=O)(=O)c1ccc(C2C3=C(CCCC3=O)OC3=C2C(=O)c2ccccc2C3=O)cc1 (stereo not drawn) | -71.4% (active)
C=C1C(=O)O[C@H]2[C@H]1CCC(/C=N/c1ncc(Br)cc1N)=C\CC[C@@]1(C)O[C@@H]21 | 58.3% (inactive)
C#Cc1ccccc1NC(=O)c1sc2nc3c(cc2c1N)CCCCC3 | 104% (inactive)
NS(=O)(=O)c1ccc(-n2nc(-c3ccccc3)ccc2=O)cc1 | 104% (inactive)
COc1ccc(-c2nnc(N3CCN(C(=O)CN4CCN(c5ccc(OC)cc5)CC4)CC3)nc2-c2ccc(OC)cc2)cc1 | 29.3% (inactive)
N#Cc1ccc(Oc2ccc3ccc(=O)oc3c2)cc1 | 103% (inactive)
CC1CCCN(CCCCCOc2ccc3oc4ccccc4c(=O)c3c2)C1 (stereo not drawn) | 75.5% (inactive)

Compound | growth
CS(=O)(=O)O[C@@H]1C(=O)N(c2cc3c4ccccc4ccc3c3ccccc23)[C@H]1c1ccc(F)cn1 | 16.4% (inactive)
C=C1C(=O)O[C@H]2[C@H]1CC/C(C=Nc1c(N)cc(F)cc1Br)=C\CC[C@@]1(C)O[C@@H]21 | 96.3% (inactive)
Cc1ccc(SC2c3ccc(C)cc3Oc3nc(N)c(C#N)c(N)c32)cc1 (stereo not drawn) | 101% (inactive)
O=C(Nc1nccs1)c1noc2ccccc12 | 96.6% (inactive)
C=C(C)[C@@H]1CC[C@]2(C(=O)OCCCC[P+](c3ccccc3)(c3ccccc3)c3ccccc3)CC[C@]3(C)[C@H](CC[C@@H]4[C@@]5(C)CC[C@H](OC(=O)C(Cl)Cl)C(C)(C)[C@@H]5CC[C@]43C)[C@@H]12 | -41.1% (active)
Cc1cc2ccccc2c[n+]1CC(=O)c1ccc(-c2ccccc2)cc1 | 45.9% (inactive)
O=C1Nc2ccc(Cl)cc2/C1=N/c1nc(-c2ccc(F)cc2)cs1 | 34.1% (inactive)
COc1cc(/C=N/Nc2nc(-c3ccc(F)cc3)c(C#N)c(N3CCOCC3)n2)ccc1O | 102% (inactive)
C=C(C)[C@@H]1CC[C@]2(C(=O)N=C=S)CC[C@]3(C)[C@H](CC[C@@H]4[C@@]5(C)CCC(=O)C(C)(C)[C@@H]5CC[C@]43C)[C@@H]12 | 6.85% (active)
CC1(C)[C@@H](O)CC[C@]2(C)[C@H]3CC[C@@H]4[C@H]5[C@H](c6cn(-c7ccccc7)nn6)CC[C@]5(CO)CC[C@@]4(C)[C@]3(C)CC[C@@H]12 | 78.4% (inactive)
COc1cc(/C=C/C(=O)c2ccc(NC(=O)CSc3nnc(-c4cc(OC)c(OC)c(OC)c4)n3-c3ccccc3)cc2)cc(OC)c1OC | 13% (inactive)
O=c1c2ccccc2n(CC(O)CN2CCCC2)c2c(Br)cccc12 (stereo not drawn) | 106% (inactive)
COc1cc(-c2cn(-c3ccc(Cl)c(Cl)c3)c(=O)[nH]2)cc(OC)c1OC | 96.7% (inactive)
COC(=O)c1ccc2c(c1)n(Cc1ccc3ccccc3c1)c[n+]2Cc1ccc2ccccc2c1 | 28.6% (inactive)
O=C1NN(c2ccccc2)C(c2ccc(Cl)cc2)N2CCC[C@H]12 (stereo partly drawn) | 103% (inactive)
Nc1ccccc1NS(=O)(=O)c1ccc(Cl)cc1 | 104% (inactive)
CCCCCCN1C(=O)CN=C1Nc1ccc2cc3ccc(NC4=NCC(=O)N4CCCCCC)cc3nc2c1 | 57.5% (inactive)
Nc1n[nH]c2cccc(C#Cc3cccc(NC(=O)c4cc(N5CCOCC5)cc(C(F)(F)F)c4)c3)c12 | 47.3% (inactive)
Cc1cnc(SCc2ccc(Cl)cc2Cl)nc1Nc1ccc(Cl)c(Cl)c1 | 92.2% (inactive)
